According to the supplement of paper PMC11732987, “Enantioselective OTUD7B fragment discovery through chemoproteomics screening and high-throughput optimisation” (Communications Chemistry, 2025):

Columns and labels:
Assay in all cases: log2 ratio of Biotin-Ahx-Ub-VS probe labelling (fragment/DMSO); higher = less target engagement (more negative = stronger competition), active = hit call of the paper (q ≤ 0.05, log2 ratio ≤ -1)
Conditions in all cases: compound concentration: 200 uM; treatment time: 3 h
[1] = biological target: USP34 (UniProt Q70CQ2)
USP34, sequence (Q70CQ2 whole entry, the tested form may be a part): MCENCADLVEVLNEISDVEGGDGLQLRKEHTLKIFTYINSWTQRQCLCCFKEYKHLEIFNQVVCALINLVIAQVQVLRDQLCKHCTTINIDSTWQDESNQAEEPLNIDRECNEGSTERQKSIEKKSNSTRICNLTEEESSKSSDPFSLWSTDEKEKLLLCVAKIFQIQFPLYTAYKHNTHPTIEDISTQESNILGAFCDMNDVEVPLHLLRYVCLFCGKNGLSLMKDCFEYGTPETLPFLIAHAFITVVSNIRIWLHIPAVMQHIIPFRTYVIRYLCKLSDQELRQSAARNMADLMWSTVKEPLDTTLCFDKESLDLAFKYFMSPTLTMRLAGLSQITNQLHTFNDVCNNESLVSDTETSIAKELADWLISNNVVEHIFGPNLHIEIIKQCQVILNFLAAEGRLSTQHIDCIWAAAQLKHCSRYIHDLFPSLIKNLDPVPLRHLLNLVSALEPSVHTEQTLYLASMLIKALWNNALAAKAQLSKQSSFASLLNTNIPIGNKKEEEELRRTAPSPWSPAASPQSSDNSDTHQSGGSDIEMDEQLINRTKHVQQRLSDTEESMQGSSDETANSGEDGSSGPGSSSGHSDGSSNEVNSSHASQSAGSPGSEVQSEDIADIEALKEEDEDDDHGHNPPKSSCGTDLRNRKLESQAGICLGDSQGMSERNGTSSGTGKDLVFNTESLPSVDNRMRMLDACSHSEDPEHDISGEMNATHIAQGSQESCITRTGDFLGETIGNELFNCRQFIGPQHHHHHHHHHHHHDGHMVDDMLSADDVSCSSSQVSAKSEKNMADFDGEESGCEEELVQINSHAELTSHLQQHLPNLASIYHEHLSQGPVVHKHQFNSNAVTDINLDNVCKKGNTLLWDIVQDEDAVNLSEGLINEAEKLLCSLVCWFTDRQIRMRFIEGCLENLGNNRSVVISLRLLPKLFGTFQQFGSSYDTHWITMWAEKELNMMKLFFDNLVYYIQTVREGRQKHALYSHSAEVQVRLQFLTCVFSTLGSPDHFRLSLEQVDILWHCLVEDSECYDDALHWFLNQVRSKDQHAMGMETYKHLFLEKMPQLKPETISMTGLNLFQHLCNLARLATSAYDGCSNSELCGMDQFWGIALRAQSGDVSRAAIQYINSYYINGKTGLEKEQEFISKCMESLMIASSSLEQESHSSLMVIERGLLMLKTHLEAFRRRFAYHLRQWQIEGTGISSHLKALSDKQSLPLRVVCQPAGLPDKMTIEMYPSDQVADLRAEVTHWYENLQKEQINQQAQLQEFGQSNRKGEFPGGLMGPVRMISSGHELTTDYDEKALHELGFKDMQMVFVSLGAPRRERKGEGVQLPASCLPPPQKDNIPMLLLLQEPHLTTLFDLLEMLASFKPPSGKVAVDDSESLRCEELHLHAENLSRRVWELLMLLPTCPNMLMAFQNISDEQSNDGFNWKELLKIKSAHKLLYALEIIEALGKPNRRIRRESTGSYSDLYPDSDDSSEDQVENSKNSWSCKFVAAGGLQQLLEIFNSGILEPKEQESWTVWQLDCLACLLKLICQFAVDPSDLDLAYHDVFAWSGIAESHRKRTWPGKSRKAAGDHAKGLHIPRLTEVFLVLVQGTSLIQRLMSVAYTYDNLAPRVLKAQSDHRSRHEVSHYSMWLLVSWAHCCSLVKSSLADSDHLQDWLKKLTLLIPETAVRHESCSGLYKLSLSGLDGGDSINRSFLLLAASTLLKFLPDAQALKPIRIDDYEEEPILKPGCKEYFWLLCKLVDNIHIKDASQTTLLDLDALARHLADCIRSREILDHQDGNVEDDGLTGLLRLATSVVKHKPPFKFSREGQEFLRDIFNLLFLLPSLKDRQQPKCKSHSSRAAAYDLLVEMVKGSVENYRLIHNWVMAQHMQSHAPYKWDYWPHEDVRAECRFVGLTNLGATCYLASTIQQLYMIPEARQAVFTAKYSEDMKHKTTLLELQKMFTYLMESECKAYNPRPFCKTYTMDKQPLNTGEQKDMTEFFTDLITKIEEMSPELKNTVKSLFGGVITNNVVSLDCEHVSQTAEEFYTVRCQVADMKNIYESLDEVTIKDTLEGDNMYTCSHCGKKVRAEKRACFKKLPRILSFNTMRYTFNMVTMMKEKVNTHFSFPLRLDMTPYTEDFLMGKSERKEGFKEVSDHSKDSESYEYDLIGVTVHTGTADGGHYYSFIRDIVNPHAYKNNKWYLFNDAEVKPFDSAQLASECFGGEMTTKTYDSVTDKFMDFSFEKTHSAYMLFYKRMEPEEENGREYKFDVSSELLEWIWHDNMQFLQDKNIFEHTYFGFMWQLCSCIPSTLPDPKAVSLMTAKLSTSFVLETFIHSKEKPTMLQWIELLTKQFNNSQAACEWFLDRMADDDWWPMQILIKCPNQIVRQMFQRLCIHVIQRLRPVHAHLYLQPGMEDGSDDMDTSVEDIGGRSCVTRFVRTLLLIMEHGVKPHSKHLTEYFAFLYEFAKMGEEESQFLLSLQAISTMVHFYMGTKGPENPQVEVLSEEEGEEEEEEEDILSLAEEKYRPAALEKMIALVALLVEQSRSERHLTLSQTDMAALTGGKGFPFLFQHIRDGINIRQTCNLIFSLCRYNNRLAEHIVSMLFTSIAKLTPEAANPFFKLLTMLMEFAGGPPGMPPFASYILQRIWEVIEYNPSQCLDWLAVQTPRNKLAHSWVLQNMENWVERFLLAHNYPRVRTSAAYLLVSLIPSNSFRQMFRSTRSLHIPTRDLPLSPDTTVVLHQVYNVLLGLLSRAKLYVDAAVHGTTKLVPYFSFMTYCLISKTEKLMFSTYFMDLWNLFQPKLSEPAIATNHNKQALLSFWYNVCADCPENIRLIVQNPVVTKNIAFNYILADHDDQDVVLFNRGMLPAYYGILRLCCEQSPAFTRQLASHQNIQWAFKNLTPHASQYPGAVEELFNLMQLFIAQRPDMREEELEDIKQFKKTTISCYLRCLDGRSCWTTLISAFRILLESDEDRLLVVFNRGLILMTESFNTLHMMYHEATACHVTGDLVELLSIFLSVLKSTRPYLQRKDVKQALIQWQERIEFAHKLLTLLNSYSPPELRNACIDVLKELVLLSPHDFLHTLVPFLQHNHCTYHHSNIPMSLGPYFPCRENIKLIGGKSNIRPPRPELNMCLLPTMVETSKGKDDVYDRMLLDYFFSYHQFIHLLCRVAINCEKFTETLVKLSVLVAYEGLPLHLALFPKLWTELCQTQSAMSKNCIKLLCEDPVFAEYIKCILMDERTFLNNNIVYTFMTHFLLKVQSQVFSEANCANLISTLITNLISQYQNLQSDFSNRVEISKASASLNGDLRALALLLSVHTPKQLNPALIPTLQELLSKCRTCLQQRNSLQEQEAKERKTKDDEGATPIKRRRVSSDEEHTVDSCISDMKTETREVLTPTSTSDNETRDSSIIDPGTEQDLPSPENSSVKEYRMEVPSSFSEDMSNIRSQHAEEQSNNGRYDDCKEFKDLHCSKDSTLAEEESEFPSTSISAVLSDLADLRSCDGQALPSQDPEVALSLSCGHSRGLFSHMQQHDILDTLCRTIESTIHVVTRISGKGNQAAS
How it was run: (§1)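 The table lists average log2 ratios of fragment over vehicle, from an unpaired t-test on global-median-normalised Spectronaut label-free quantities. Proteins with ≥2 unique peptides were used. Samples were HEK293T lysate (495 µg) treated in triplicate with fragment at 200 µM or vehicle for 3 h, then with Biotin-Ahx-Ub-VS (0.5 µM final) for 1 h, with labelled DUBs NeutrAvidin-enriched and run by diaPASEF LC-MS/MS.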

[2] = biological target: T1, USP36 (UniProt Q9P275)
T1 sequence (whole entry): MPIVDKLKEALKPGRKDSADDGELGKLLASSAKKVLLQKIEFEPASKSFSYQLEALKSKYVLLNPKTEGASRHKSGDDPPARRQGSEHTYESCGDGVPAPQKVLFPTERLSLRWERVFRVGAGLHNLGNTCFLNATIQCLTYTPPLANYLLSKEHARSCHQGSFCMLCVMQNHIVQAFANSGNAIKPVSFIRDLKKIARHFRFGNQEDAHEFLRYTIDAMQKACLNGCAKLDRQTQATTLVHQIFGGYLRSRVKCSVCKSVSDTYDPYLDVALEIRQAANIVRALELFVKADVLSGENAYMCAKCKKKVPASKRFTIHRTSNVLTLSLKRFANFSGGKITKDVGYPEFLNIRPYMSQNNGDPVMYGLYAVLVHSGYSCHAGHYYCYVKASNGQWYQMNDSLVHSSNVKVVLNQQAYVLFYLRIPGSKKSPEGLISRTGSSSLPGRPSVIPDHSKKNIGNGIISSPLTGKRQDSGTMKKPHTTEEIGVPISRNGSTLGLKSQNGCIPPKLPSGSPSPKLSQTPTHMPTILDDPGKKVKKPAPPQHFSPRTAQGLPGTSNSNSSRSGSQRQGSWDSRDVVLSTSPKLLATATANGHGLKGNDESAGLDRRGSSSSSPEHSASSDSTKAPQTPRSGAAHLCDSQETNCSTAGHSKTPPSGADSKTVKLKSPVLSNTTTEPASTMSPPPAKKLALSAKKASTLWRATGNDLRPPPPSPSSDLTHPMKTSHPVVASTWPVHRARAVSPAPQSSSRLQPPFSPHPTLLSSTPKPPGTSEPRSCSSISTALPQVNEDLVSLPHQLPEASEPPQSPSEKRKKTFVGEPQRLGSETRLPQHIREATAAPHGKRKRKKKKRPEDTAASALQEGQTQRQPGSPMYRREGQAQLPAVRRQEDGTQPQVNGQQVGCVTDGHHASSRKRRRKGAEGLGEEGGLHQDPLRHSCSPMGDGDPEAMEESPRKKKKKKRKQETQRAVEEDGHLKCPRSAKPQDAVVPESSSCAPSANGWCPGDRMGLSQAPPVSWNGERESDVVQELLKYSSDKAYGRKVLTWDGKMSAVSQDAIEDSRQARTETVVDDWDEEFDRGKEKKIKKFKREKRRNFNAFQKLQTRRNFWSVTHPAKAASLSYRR
How it was run: as §1

[3] = biological target: T2, USP38 (UniProt Q8NB14)
T2 sequence (whole entry): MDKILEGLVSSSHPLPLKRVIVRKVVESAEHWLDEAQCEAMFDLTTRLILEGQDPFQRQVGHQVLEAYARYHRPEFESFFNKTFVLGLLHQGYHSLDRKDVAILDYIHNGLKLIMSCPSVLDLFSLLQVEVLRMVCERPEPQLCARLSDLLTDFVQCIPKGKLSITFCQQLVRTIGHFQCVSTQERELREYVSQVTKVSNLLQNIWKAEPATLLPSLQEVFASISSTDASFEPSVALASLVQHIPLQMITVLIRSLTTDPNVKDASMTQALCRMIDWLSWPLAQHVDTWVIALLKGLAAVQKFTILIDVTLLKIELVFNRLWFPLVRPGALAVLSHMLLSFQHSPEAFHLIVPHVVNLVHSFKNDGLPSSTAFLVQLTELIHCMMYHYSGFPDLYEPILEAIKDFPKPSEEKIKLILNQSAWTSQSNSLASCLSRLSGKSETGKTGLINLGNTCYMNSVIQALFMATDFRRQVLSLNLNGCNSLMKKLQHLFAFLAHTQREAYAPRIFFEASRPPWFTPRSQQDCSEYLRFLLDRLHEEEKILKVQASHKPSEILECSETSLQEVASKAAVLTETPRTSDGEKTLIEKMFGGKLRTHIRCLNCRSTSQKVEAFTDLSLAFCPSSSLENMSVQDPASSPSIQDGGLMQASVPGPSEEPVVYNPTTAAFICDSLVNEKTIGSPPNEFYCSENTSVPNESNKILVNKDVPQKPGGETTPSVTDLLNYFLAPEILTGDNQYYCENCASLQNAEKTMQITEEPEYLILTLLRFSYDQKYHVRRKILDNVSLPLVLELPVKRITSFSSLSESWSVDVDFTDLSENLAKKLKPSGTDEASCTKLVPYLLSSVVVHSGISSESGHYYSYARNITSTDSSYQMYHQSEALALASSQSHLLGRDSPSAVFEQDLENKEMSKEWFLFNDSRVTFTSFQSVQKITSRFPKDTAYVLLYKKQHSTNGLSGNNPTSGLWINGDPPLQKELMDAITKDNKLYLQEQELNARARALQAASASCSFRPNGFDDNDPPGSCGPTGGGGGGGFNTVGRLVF
How it was run: as §1

[4] = biological target: T3, USP39 (UniProt Q53GS9)
T3 sequence (whole entry): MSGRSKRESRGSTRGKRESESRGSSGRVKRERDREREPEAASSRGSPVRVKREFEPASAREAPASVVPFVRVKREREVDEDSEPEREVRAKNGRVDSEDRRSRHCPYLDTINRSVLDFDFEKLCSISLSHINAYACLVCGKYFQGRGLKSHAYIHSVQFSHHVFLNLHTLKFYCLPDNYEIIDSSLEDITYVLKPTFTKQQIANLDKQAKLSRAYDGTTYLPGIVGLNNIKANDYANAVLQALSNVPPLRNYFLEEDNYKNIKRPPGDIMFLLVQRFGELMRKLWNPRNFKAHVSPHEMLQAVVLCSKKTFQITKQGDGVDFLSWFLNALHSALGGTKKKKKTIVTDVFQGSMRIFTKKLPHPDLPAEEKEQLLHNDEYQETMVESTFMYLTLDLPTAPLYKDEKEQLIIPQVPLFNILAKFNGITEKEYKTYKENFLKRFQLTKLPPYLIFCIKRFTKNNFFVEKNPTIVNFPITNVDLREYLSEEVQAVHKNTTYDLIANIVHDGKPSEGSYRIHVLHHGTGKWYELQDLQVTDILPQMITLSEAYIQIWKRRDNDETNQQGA
How it was run: as §1

[5] = biological target: T4, USP4 (UniProt Q13107)
T4 sequence (whole entry): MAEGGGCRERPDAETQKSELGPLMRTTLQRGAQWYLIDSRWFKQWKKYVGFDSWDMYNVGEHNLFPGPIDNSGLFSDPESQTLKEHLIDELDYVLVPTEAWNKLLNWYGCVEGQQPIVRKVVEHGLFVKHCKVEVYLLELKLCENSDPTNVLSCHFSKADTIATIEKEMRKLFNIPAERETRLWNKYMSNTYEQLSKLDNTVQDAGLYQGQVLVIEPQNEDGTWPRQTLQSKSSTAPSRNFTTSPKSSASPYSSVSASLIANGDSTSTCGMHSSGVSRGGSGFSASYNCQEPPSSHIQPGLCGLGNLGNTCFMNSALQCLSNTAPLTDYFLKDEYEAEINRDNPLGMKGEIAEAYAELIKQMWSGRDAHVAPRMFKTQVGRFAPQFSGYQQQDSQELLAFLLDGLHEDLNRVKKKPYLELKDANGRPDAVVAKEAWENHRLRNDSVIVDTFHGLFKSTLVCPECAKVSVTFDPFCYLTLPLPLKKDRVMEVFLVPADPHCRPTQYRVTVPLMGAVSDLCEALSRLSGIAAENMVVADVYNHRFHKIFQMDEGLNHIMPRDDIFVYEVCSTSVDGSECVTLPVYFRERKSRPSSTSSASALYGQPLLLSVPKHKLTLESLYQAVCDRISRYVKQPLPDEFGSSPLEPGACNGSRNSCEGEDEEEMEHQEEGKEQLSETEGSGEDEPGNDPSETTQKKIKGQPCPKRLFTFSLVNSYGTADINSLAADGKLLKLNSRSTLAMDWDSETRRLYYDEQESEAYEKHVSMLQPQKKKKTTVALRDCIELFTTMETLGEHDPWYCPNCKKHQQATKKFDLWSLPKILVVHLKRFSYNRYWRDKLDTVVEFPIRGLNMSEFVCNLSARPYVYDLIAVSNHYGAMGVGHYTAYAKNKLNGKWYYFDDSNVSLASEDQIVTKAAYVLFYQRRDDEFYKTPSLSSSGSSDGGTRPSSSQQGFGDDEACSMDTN
How it was run: as §1

Measured: log2 ratio of Biotin-Ahx-Ub-VS probe labelling

O=C(CN1CCN(C(=O)CCl)CC1)Nc1cccc(F)c1
inactive: [1] -0.112 | [2] 0.0501 | [3] -0.114 | [4] -0.288 | [5] -0.0247
